Here are results for 29 compounds from PubChem BioAssay AID1745847 (National Center for Advancing Translational Sciences (NCATS), 2022).

The campaign covered roughly 2,100 compounds. About 670 (32%) were called active. About 50% were inconclusive and are not listed. Calls come from the whole dose curve; as a rule, active = well fitted inhibition curve with a large enough effect; inconclusive = small, poorly fitted or top-dose-only effect; inactive = no such curve, though single readings can be large or run the other way. This is one part of the list.
% is set by controls: 0 for no effect and ±100 for the full control effect; potency is the fitted concentration of half-maximal effect.

The nature of this experiment: CMV-Luciferase Counterscreen for Inhibitors of ATXN expression. Note: nearly all actives have a fitted effect of over 55% in size. Conditions: HEK-293 CMV-luciferase reporter, luminescence, 24 h; series mostly up to 57.5 µM; activity change, negative = inhibition: at the top concentration. The source says:
PI: Daniel Scoles Ph.D. University of Utah School of Medicine, Salt Lake City, Utah MLPCN Grant: NS073009 Spinocerebellar ataxia type 2 (SCA2) is a multisystem neurodegenerative disease caused by a dominantly acting mutation leading to expansion of a polyQ domain in the ataxin-2 protein (ATXN2). SCA2 patients develop progressive ataxia and later lose function in other neuronal systems. Prominent parkinsonian signs develop in some patients. Like many neurodegenerative disorders, no symptomatic or disease-modifying treatments are known. The primary objective of the proposed research is to identify compounds inhibiting ATXN2 expression and to test them for efficacy in SCA2 mouse models. We have developed a cell-based assay paired with an in vivo mouse model using identical luciferase expression constructs. This approach takes advantage of an ATXN2-luciferase transgene, with the luciferase gene flanked by the upstream and downstream portions of the ATXN2 gene. Here we describe a 5-7 dose quantitative high thoroughput screen (qHTS) for compounds lowering ATXN2 expression. We screened the NIH Molecular Libraries Small Molecule Repository (MLSMR) and NCGC's mechanistically annotated (MIPE) and drug repurposing (NPC) collections of compounds for lowering expression of an ATXN2-luciferase reporter in HEK-293 cells. The assay is a multiplexed cell viability assay to ensure target reduction in the absence of cytotoxicity. Secondary qHTS assays included a CMV-luciferase reporter expressed in HEK-293 cells as well as a biochemical assay using recombinant luciferase to detect inhibitors of the reporter enzyme. Compounds that inhibit ATXN2 expression but is not cytotoxic were selected for confirmatory and secondary screens.
PROTOCOL TABLE (as described by Inglese J, Shamu CE and Guy RK. 2007) SEQUENCE No. (e.g., 1, 2, 3, etc.); PARAMETER (e.g., Cells, Incubation, Reagent, etc.); VALUE; DESCRIPTION. 1; Cells; 4 uL; white, solid bottom, 1536-well Greiner assay plate. 2; Incubation; 2 hr; 37 degree C in 5% humidified CO2. 3; Compounds; 23 nL; Kalypsis pintool (Wako USA) equipped with a 1536-well pin head. 4; Incubation; 24 hr; 37 degree C in 5% humidfified CO2. 5; Reagent; 1 uL; Gly-Phe-7-Amino-4-trifluoromethylcoumarin. 6; Incubation; 30 min; 37 degree C in 5% humidfified CO2. 7; Detection; Fluorescence; Viewlux plate reader (PerkinElmer). 8; Reagent; 3 uL; SteadyGlo luciferase solution (Promega). 9; Incubation; 5 min; room temperature. 10; Detection; Luminescence; ViewLux plate reader (PerkinElmer). NOTES (numbers refer to Sequence numbers above) 1. HEK-293 cells expressing CMV-luciferase reporter (designated as SC cells) were suspended in phenol-red free DMEM and dispensed in assay plates using a Multidrop Combi dispenser (Thermo Fisher Scientific). 2. Assay plates were incubated. Evaporation was prevented by covering assay plates with metal lids containing holes to allow gas diffusion. 3. Compounds were added in a dose response manner with the final concentrations of 57, 11.4, 2.28, 0.46, 0.091, 0.018, 0.0037 uM. Vehicle-only plates, with DMSO being pin-transferred to columns 5-48, were inserted uniformly at the beginning and the end of each library to monitor and record any shifts in assay performance. 5. 125 uM Gly-Phe-7-Amino-4-trifluoromethylcoumarin (MP Biomedicals) working concentration was used at a final concentration of 25 uM. 7. To assess cell viability; the assay plates were read using the ViewLux high-throughput CCD imager (PerkinElmer), wherein single end-point fluorescence measurement was acquired (excitation 405/10; emission 540/25 nm). 8. Detection reagent SteadyGlo Luciferase (Promega) was added to the assay plate. 10. Luminescence is then measured on the ViewLux imager equipped with a clear emission filter using a 2 sec exposure. […]
On the technique in general: A counterscreen serves to expose hits that act by an unwanted route or on another target.
Take `CN(Cc1cnc2nc(N)nc(N)c2n1)c1ccc(C(=O)N[C@@H](CCC(=O)O)C(=O)O)cc1`: the Potency was 0.0063 µM (active).

In the case of `COCCCn1c(-c2ccc(S(=O)(=O)N3CCOCC3)cc2)csc1=Nc1ccccc1`, the Potency is 3.98 µM (active).

Consider `O=[N+]([O-])c1ccc(O)c2ncccc12`, for which the Potency is 7.08 µM (active).

With `Cn1c(=O)c2c(nc(CN3CCN(Cc4ccccc4)CC3)n2Cc2ccc(Cl)cc2)n(C)c1=O`, the Potency was 17.8 µM (active).

As for `COc1ccc(-c2csc3ncnc(Sc4nnnn4C)c23)cc1`, the Potency is 3.98 µM (active).

Regarding `CCOC(=O)C(=CNc1ccc2c(c1)nnn2-c1ccc(Cl)cc1)C(=O)OCC`, the “activity change, negative = inhibition” value was 7.31% (inactive).

With `O=C(N/N=C/c1ccc(O)cc1O)/C(=C/c1ccccc1)CCO`, the Potency is 1.78 µM (active).

As to `CC(NC(=O)Nc1cccc([N+](=O)[O-])c1)(C(F)(F)F)C(F)(F)F`, the Potency is 17.8 µM (active).

Regarding `Brc1cnc2nc(SCc3nc4ccccc4[nH]3)[nH]c2c1`, the activity change, negative = inhibition was 361% [at 11.4 µM] (inactive).

Take `COc1ccc(OC)c(C(=O)/C=C/c2ccccc2C(F)(F)F)c1`: the activity change, negative = inhibition was -8.72% [at 11.4 µM] (inactive).

In the case of `Cc1noc(C)c1CSCC(=O)Nc1nc(-c2ccc(F)c(F)c2)cs1`, the Potency is 25.1 µM (active).

Turning to `CC(C)c1cccc(C(C)C)c1Nc1cn[nH]c1`, the activity change, negative = inhibition is -9.58% [at 11.4 µM] (inactive).

With `Cc1ccc(C)c(S(=O)(=O)N2CCN(c3ncnc4sccc34)CC2)c1`, the Potency is 1.41 µM (active).

For the compound `CC(NC1=CC(=O)c2cccnc2C1=O)C(O)c1ccccc1` (centres undefined), the Potency was 15.8 µM (active).

As to `COC(=O)N/N=C/c1cn(CC(C)COc2ccccc2)c2ccccc12` (centres undefined), the Potency is 17.8 µM (active).

Regarding `COc1ccccc1CNc1nc(NCc2ccc(NC(C)=O)cc2)c2sccc2n1`, the activity change, negative = inhibition was -22.7% [at 11.4 µM] (inactive).

As for `COc1cc(C#Cc2c(-c3cncn3C)n(C)c3ccc(-c4ccc(CN5CCOCC5)cc4)cc23)cc(OC)c1`, the activity change, negative = inhibition was -6.42% [at 11.4 µM] (inactive).

For the compound `Cc1cccc(NC(=O)c2ccc(S(=O)(=O)N(C)c3ccccc3)cc2)n1`, the Potency was 14.1 µM (active).

Turning to `CC(=NNC(=O)c1ccncc1)c1ccc2ccccc2c1O`, the Potency is 0.794 µM (active).

Regarding `COc1cc(C(=O)OC(C)C(=O)N2CCc3ccccc3C2)ccc1OCC(=O)N1CCOCC1` (centres undefined), the activity change, negative = inhibition is -9.5% [at 11.4 µM] (inactive).

For `CCCCC(=O)NC(c1ccc(Cl)cc1Cl)c1ccc2cccnc2c1O` (centres undefined), the Potency is 0.794 µM (active).

With `O=C(Nc1nc(-c2ccc(S(=O)(=O)N3CCOCC3)cc2)cs1)c1ccccc1`, the Potency was 1.12 µM (active).

Regarding `COCCNc1nc(-c2cc(C)n(CCc3ccc(OC)cc3)c2C)cs1`, the “activity change, negative = inhibition” value is -10.1% (inactive).

Regarding `CCOc1ccc(OCC)c(NC(=O)Nc2ccc3c(c2)N(C)C(=O)CS3)c1`, the Potency was 22.4 µM (active).

On to `COc1cccc(/C=N/NC(=O)CSCC(=O)Nc2ccccc2)c1O`, for which the Potency was 1.26 µM (active).

As for `Cc1ccc(CN2CCC(c3cc(-c4ccc(Cl)cc4)n[nH]3)CC2)cc1`, the Potency is 22.4 µM (active).

In the case of `COc1cccc(NC(=O)CSc2nc3ncc(Br)cc3[nH]2)c1`, the activity change, negative = inhibition was 193% [at 11.4 µM] (inactive).

As for `N#Cc1nc(COc2ccc(-c3ccccc3)cc2)oc1NCc1cccnc1`, the Potency was 3.55 µM (active).

Turning to `COc1ccc(C(CCNC(C)c2ccccc2)c2ccc(F)cc2)cc1` (centres undefined), the “activity change, negative = inhibition” value was -22.5% (inactive).
